In the library only some 3.5% were active in any assay of this set; here they are far more common.
FBW7 activator = activators of human E3 ligase FBW7 | AlphaScreen FBW7–phospho-cyclin E peptide binding, activator screen | normalized activity (activation), % at 26.1 µM | Q969H0 | hit rate 0.13% among 650,000; in the data active = normalized activity above about 1.9%;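 note: purified mutant Fbw7 with reduced substrate affinity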
GPR151 activ = activates the human receptor GPR151; PathHunter beta-arrestin GPR151 cells, luminescence; activation, % at 11.2 µM; hit rate 1% among 650,000; in the data active = activation above about 4.9%
TEAD-YAP inh = TEAD-YAP interaction inhibition; inhibition, % at 9.12 µM; HEK-TIYL cells, TEAD-Gal4/YAP UAS-luciferase luminescence; hit rate 1.4% among 640,000; AID 1259422; in the data active = inhibition above about 32%
MITF inh = inhibitors of human MITF; inhibition, % at 2.6 µM; hit rate 0.91% among 650,000; AlphaScreen MITF homodimerization, bead proximity signal; in the data active = inhibition above about 50%
Target sequence (O75030 whole entry, looked up): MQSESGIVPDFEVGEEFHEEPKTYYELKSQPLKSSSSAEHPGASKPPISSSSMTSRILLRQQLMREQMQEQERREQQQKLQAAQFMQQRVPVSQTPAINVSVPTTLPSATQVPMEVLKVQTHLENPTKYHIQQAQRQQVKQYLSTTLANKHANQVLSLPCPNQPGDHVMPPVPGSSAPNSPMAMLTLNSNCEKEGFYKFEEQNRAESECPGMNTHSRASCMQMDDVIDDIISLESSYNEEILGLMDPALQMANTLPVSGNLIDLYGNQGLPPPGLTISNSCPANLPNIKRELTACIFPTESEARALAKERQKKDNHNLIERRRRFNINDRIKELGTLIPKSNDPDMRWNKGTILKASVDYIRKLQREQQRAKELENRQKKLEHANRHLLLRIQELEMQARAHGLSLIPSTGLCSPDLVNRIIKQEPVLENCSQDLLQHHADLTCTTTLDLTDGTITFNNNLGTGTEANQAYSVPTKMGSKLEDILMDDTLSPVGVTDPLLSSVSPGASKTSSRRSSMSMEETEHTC
MITF confirm = confirmation of human MITF inhibitors; hit rate 16% among 4,700; shares compounds with MITF inh; AID 1259372; inhibition, % at 2.6 µM; AlphaScreen MITF homodimerization, biotin/His-MITF beads;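 active = inhibition above a cutoff derived from the DMSO control wells, cut at about 28% in these data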;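 note: inhibitors lower the bead chemiluminescence by keeping MITF from dimerizing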
AS interf DR = optically interferes with AlphaScreen signal in dose response; shares compounds with MITF inh; AlphaScreen optical interference counterscreen, cell-free; IC50, µM; hit rate 6% among 480; AID 1259373; call rule not given here
AS interf ctr = AlphaScreen optical interference, counter-screen. shares compounds with MITF inh. LysRS AlphaScreen counterscreen, signal interference, triplicate. inhibition, % at 2.6 µM. hit rate 7.6% among 4,700. AID 1259376;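 active = inhibition above a cutoff derived from the DMSO control wells, cut at about 30% in these data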
Numbers stand for hits; – = inactive; · = not tested or not shown; ! = not confirmed by another sample.

SMILES	FBW7 activator	GPR151 activ	TEAD-YAP inh	MITF inh	MITF confirm	AS interf ctr	others
Fc1ccc(N2CN(Cc3ccco3)CNC2=S)cc1	–	–	–	–	·	·
CN=C(C)c1c(O)c2ccccc2oc1=O	–	–	–	–	·	·
COc1ccc(CN2CCN(Cc3ccc(C(F)(F)F)cc3)CC2)c(OC)c1	–	–	–	68	–	–
O=C(Nc1ccc(N2CCOCC2)cc1)c1ccc2nc(-c3cccs3)sc2c1	–	–	–	55	57	–	AS interf DR=–
NNC(=O)CCn1c(=S)[nH]c2ccsc2c1=O	–	–	–	–	·	·
CC(C)[C@H](NS(=O)(=O)c1ccc2c(c1)OCCO2)C(=O)NC1CCCc2ccccc21 (stereo partly specified)	–	–	–	–	·	·
O=C(CNCC1CCCCC1)Nc1ccccc1N1CCOCC1	–	–	–	66.0	–	–
COc1ccc(CN2CCN(Cc3ccco3)CC2)cc1Br	–	–	–	72	–	–
O=C(O)CSc1nc(-c2ccccc2)cc(C(F)F)n1	–	–	–	–	·	·
CCCOC(=O)c1c(NC(=O)/C=C/C(=O)O)sc2c1CCCCC2	–	–	–	–	·	·
O=C(NCc1ccccc1)c1cc(=O)c(OCc2ccc(F)cc2)co1	–	–	–	–	·	·
COc1ccc(C(=O)NC(c2ccccc2Cl)c2cc(Cl)c3cccnc3c2O)cc1 (stereo unspecified)	–	–	–	–	·	·
NS(=O)(=O)c1ccc(CCNC(=O)CNS(=O)(=O)c2cccs2)cc1	–	–	–	79.7	–	–
CC(C(=O)N1CCCC1)N1CCN(C(c2ccccc2)c2ccccc2)CC1 (stereo unspecified)	–	–	–	84.8	–	–
COc1cc(OC)cc(N2C(=O)CC(NCCc3ccc(Cl)cc3)C2=O)c1 (stereo unspecified)	–	–	–	–	·	·
COc1ccc(CCNCC(=O)N2c3ccccc3C(C)CC2(C)C)cc1 (stereo unspecified)	–	–	–	–	·	·
CCOc1ccccc1OCCN1CCCC1	–	–	–	75	–	–
N#Cc1ccc(CSCC(=O)NN=C2CCCC2)cc1	–	–	–	51	–	–
OC1CCN(c2cc(-c3cccnc3)nc(-c3ccccc3)n2)CC1	–	–	–	71.4	–	–
COc1cc(OC)c(OC)cc1CN(C)C1CCN(C)CC1	–	–	–	–	·	·
O=C1OC(c2ccc(Cl)cc2Cl)=N/C1=C\c1ccc([N+](=O)[O-])o1	–	–	–	56	51	–	AS interf DR=–
Cc1cc(C(C)(C)C)oc1C(=O)Nc1ccccc1C(=O)O	–	–	–	–	·	·
CN(C)/C=C/C=C/C=C/C(=O)c1ccc(C(=O)/C=C/C=C/C=C/N(C)C)cc1	–	–	–	84	68	–
C=CCc1cc(C)ccc1OCCCN1CCOCC1	–	–	–	72	–	38
Cc1cc(OCCCCN2CCN(C)CC2)ccc1[N+](=O)[O-]	–	–	–	55.7	–	–
SMILES	FBW7 activator	GPR151 activ	TEAD-YAP inh	MITF inh	MITF confirm	AS interf ctr	others
CCOc1ccc(C(=O)N2CCCC2C(=O)O)cc1 (stereo unspecified)	–	–	–	–	·	·
c1cncc(CNc2nc(NCc3cccnc3)c3ncn(-c4ccsc4)c3n2)c1	–	–	–	–	·	·
COc1cc(CN2CCN(Cc3ccccc3[N+](=O)[O-])CC2)cc(OC)c1O	–	–	–	60	–	–
Cc1cc(C)n(-c2ccc(Cl)c(C(=O)NCc3ccc(F)cc3)n2)n1	–	–	–	–	·	·
CN1CCN(C(=O)c2ccc(-c3nc(NCCN4CCOCC4)c4ncn(Cc5ccc(C(F)(F)F)cc5)c4n3)cc2)CC1	–	–	–	–	·	·
O=C1N[C@@H](Cc2ccc(O)cc2)C(=O)N2CCN(C(=O)NCc3ccccc3)C[C@H]12	–	–	–	63.6	69.0	–	AS interf DR=–
COc1ccc(OC)c(CN2CCN(Cc3ccco3)CC2)c1	–	–	–	79	–	–
C=CCc1ccc(OCCOCCN2CCN(CC)CC2)c(OC)c1	–	–	–	65	–	–
CCC(=O)C1=C(c2ccc(C)c(C)c2)N(C(=O)CC)n2c(C)nnc2S1	–	–	–	–	·	·
Cc1ccccc1NCc1ccc(O)c2ncccc12	–	–	–	68	62	97
CC1(C)CC(=O)c2cn(-c3ccc(Cl)cc3)c(=N)c(C#N)c2C1	–	–	–	54.8	–	–
CC1CCC(N2CCN(Cc3ccc(F)cc3)CC2)CC1 (stereo unspecified)	–	–	–	–	·	·
CC(C)N(C(=O)CNCCN1CCOCC1)c1ccccc1	–	–	–	72.5	–	–
COc1cccc(CN2CCN(S(=O)(=O)c3ccccc3[N+](=O)[O-])CC2)c1	–	–	–	66	–	–

High-throughput results from PubChem BioAssay.
